# Source: ChEMBL document CHEMBL1961873, “Compounds: GSK PKIS; Assays: Nanosyn kinase panel” (2012)
# Legend:
# [1] = target: Dual specificity protein kinase TTK (Homo sapiens) (UniProt P33981); details: at 0.1 µM
# [2] = test system: Receptor-type tyrosine-protein kinase FLT3 (Homo sapiens), P36888 [D835Y]; details: at 1 µM
# [3] = target: Vascular endothelial growth factor receptor 3 (Homo sapiens) (UniProt P35916); details: at 0.1 µM
# [4] = target: Vascular endothelial growth factor receptor 3 (Homo sapiens) (UniProt P35916); details: at 1 µM
# [5] = target: Macrophage colony-stimulating factor 1 receptor (Homo sapiens) (UniProt P07333); details: at 0.1 µM
# [6] = target: Macrophage colony-stimulating factor 1 receptor (Homo sapiens) (UniProt P07333); details: at 1 µM
# [7] = target: Tyrosine-protein kinase Fyn (Homo sapiens) (UniProt P06241); details: at 0.1 µM
# [8] = target: Tyrosine-protein kinase Fyn (Homo sapiens) (UniProt P06241); details: at 1 µM
# [9] = target: Tyrosine-protein kinase HCK (Homo sapiens) (UniProt P08631); details: at 0.1 µM
# [10] = target: Tyrosine-protein kinase HCK (Homo sapiens) (UniProt P08631); details: at 1 µM
# [11] = target: Insulin-like growth factor 1 receptor (Homo sapiens) (UniProt P08069); details: at 0.1 µM
# [12] = target: Insulin-like growth factor 1 receptor (Homo sapiens) (UniProt P08069); details: at 1 µM
# [13] = target: Insulin receptor (Homo sapiens) (UniProt P06213); details: at 0.1 µM
# [14] = target: Insulin receptor (Homo sapiens) (UniProt P06213); details: at 1 µM
# [15] = target: Insulin receptor-related protein (Homo sapiens) (UniProt P14616); details: at 0.1 µM
# [16] = target: Insulin receptor-related protein (Homo sapiens) (UniProt P14616); details: at 1 µM
# [17] = target: Tyrosine-protein kinase ITK/TSK (Homo sapiens) (UniProt Q08881); details: at 0.1 µM
# [18] = target: Tyrosine-protein kinase ITK/TSK (Homo sapiens) (UniProt Q08881); details: at 1 µM
# [19] = target: Tyrosine-protein kinase JAK1 (Homo sapiens) (UniProt P23458); details: at 0.1 µM
# [20] = target: Tyrosine-protein kinase JAK1 (Homo sapiens) (UniProt P23458); details: at 1 µM
# [21] = target: Tyrosine-protein kinase JAK2 (Homo sapiens) (UniProt O60674); details: at 0.1 µM
# [22] = target: Tyrosine-protein kinase JAK2 (Homo sapiens) (UniProt O60674); details: at 1 µM
# [23] = target: Tyrosine-protein kinase JAK3 (Homo sapiens) (UniProt P52333); details: at 0.1 µM
# [24] = target: Tyrosine-protein kinase JAK3 (Homo sapiens) (UniProt P52333); details: at 1 µM
# [25] = target: Vascular endothelial growth factor receptor 2 (Homo sapiens) (UniProt P35968); details: at 0.1 µM
# [26] = target: Vascular endothelial growth factor receptor 2 (Homo sapiens) (UniProt P35968); details: at 1 µM
# [27] = target: Mast/stem cell growth factor receptor Kit (Homo sapiens) (UniProt P10721); details: at 0.1 µM
# [28] = target: Mast/stem cell growth factor receptor Kit (Homo sapiens) (UniProt P10721); details: at 1 µM
# [29] = test system: Mast/stem cell growth factor receptor Kit (Homo sapiens), P10721 [D816V]; details: at 0.1 µM
# [30] = test system: Mast/stem cell growth factor receptor Kit (Homo sapiens), P10721 [D816V]; details: at 1 µM
# [31] = test system: Mast/stem cell growth factor receptor Kit (Homo sapiens), P10721 [T670I]; details: at 0.1 µM
# [32] = test system: Mast/stem cell growth factor receptor Kit (Homo sapiens), P10721 [T670I]; details: at 1 µM
# [33] = test system: Mast/stem cell growth factor receptor Kit (Homo sapiens), P10721 [V560G]; details: at 0.1 µM
# [34] = test system: Mast/stem cell growth factor receptor Kit (Homo sapiens), P10721 [V560G]; details: at 1 µM
# [35] = target: Tyrosine-protein kinase Lck (Homo sapiens) (UniProt P06239); details: at 0.1 µM
# [36] = target: Tyrosine-protein kinase Lck (Homo sapiens) (UniProt P06239); details: at 1 µM
# [37] = target: Leukocyte tyrosine kinase receptor (Homo sapiens) (UniProt P29376); details: at 0.1 µM
# [38] = target: Leukocyte tyrosine kinase receptor (Homo sapiens) (UniProt P29376); details: at 1 µM
# [39] = target: Tyrosine-protein kinase Lyn (Homo sapiens) (UniProt P07948); details: at 0.1 µM
# [40] = target: Tyrosine-protein kinase Lyn (Homo sapiens) (UniProt P07948); details: at 1 µM
# [41] = target: Tyrosine-protein kinase Lyn (Homo sapiens) (UniProt P07948); details: at 0.1 µM; remark: listed apart in the source
# [42] = target: Tyrosine-protein kinase Lyn (Homo sapiens) (UniProt P07948); details: at 1 µM; remark: listed apart in the source
# [43] = target: Tyrosine-protein kinase Mer (Homo sapiens) (UniProt Q12866); details: at 0.1 µM
# [44] = target: Tyrosine-protein kinase Mer (Homo sapiens) (UniProt Q12866); details: at 1 µM
# [45] = target: Hepatocyte growth factor receptor (Homo sapiens) (UniProt P08581); details: at 0.1 µM
# [46] = target: Hepatocyte growth factor receptor (Homo sapiens) (UniProt P08581); details: at 1 µM
# [47] = target: Muscle, skeletal receptor tyrosine-protein kinase (Homo sapiens) (UniProt O15146); details: at 0.1 µM
# [48] = target: Muscle, skeletal receptor tyrosine-protein kinase (Homo sapiens) (UniProt O15146); details: at 1 µM
# [49] = target: Platelet-derived growth factor receptor alpha (Homo sapiens) (UniProt P16234); details: at 0.1 µM
# [50] = target: Platelet-derived growth factor receptor alpha (Homo sapiens) (UniProt P16234); details: at 1 µM
# [51] = test system: Platelet-derived growth factor receptor alpha (Homo sapiens), P16234 [D842V]; details: at 0.1 µM
# [52] = test system: Platelet-derived growth factor receptor alpha (Homo sapiens), P16234 [D842V]; details: at 1 µM
# [53] = test system: Platelet-derived growth factor receptor alpha (Homo sapiens), P16234 [T674I]; details: at 0.1 µM
# [54] = test system: Platelet-derived growth factor receptor alpha (Homo sapiens), P16234 [T674I]; details: at 1 µM
# [55] = test system: Platelet-derived growth factor receptor alpha (Homo sapiens), P16234 [V561D]; details: at 0.1 µM
# [56] = test system: Platelet-derived growth factor receptor alpha (Homo sapiens), P16234 [V561D]; details: at 1 µM
# Chain of Tyrosine-protein kinase Lyn (Homo sapiens) (P07948 2-512 limits assumed): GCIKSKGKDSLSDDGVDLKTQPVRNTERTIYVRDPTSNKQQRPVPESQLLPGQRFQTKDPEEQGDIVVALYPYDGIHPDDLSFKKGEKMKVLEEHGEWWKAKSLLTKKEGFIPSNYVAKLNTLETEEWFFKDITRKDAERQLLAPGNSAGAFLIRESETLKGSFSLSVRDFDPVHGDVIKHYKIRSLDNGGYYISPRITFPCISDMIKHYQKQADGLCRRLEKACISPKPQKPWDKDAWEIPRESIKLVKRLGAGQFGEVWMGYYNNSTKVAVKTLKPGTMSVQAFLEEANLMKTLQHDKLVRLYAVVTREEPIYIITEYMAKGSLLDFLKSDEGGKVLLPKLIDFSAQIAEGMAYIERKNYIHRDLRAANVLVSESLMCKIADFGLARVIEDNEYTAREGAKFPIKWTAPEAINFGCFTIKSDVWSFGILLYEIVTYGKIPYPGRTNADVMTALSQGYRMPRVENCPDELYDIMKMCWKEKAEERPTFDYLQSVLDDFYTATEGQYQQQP
# Chain of Platelet-derived growth factor receptor alpha (Homo sapiens) (P16234 whole entry): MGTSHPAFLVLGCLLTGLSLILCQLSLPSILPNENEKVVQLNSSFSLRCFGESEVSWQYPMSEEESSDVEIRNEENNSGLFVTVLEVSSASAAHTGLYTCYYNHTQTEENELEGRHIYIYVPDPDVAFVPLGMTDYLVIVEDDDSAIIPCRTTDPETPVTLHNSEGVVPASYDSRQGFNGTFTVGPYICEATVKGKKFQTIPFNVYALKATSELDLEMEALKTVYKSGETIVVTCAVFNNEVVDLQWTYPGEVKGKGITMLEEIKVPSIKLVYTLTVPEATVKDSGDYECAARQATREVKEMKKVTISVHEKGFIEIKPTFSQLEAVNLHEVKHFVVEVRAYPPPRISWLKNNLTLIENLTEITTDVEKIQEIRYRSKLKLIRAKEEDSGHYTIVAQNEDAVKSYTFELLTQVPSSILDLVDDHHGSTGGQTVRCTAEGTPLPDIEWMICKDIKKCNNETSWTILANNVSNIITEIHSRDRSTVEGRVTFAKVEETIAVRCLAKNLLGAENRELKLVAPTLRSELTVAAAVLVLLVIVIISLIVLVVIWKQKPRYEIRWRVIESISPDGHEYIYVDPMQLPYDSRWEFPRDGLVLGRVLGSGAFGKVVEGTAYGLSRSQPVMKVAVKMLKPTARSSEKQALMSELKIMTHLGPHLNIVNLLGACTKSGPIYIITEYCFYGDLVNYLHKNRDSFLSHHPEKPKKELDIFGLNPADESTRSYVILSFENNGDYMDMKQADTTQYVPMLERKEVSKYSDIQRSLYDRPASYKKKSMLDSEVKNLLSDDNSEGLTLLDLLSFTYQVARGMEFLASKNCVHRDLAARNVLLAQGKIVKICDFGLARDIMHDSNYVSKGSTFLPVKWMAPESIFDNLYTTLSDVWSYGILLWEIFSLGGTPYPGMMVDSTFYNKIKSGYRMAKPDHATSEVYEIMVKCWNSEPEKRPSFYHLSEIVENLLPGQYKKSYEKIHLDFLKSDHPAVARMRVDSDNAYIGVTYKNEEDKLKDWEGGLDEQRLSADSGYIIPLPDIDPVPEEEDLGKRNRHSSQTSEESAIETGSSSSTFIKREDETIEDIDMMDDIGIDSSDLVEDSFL
# Chain of Insulin receptor-related protein (Homo sapiens) (P14616 27-742 limits assumed): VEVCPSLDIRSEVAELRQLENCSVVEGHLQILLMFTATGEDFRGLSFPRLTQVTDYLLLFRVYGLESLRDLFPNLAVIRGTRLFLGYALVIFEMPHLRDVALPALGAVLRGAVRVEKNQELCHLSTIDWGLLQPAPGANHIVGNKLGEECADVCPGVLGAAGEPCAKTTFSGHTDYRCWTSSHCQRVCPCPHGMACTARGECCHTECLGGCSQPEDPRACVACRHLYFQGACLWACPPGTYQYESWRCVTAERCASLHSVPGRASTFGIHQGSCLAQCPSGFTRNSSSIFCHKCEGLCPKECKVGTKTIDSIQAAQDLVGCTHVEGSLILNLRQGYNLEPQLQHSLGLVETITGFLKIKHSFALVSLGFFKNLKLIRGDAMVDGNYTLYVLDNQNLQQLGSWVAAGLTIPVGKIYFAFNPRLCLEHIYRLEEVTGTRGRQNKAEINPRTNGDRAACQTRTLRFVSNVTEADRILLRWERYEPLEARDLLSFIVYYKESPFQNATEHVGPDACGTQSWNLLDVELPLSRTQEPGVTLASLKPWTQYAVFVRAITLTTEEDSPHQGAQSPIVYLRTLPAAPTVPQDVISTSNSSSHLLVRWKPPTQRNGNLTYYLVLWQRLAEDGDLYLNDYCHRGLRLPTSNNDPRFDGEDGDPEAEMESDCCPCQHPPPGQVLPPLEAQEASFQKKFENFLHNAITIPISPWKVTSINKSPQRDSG
# Chain of Insulin receptor-related protein (Homo sapiens) (P14616 747-1297 limits assumed): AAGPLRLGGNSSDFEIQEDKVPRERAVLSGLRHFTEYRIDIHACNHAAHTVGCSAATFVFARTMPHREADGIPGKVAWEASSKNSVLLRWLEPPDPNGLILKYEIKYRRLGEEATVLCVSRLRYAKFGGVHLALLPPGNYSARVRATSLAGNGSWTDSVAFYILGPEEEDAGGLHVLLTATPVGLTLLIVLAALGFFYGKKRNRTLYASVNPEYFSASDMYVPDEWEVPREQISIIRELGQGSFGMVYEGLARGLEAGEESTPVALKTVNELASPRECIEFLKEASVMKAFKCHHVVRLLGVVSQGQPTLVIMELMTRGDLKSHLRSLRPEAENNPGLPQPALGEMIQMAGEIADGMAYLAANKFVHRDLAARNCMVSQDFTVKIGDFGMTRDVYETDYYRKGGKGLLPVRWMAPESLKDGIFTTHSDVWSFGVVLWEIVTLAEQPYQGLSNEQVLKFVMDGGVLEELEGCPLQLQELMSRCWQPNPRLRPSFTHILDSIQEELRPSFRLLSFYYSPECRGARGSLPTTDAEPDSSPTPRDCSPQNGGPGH
# Chain of Tyrosine-protein kinase Mer (Homo sapiens) (Q12866 whole entry): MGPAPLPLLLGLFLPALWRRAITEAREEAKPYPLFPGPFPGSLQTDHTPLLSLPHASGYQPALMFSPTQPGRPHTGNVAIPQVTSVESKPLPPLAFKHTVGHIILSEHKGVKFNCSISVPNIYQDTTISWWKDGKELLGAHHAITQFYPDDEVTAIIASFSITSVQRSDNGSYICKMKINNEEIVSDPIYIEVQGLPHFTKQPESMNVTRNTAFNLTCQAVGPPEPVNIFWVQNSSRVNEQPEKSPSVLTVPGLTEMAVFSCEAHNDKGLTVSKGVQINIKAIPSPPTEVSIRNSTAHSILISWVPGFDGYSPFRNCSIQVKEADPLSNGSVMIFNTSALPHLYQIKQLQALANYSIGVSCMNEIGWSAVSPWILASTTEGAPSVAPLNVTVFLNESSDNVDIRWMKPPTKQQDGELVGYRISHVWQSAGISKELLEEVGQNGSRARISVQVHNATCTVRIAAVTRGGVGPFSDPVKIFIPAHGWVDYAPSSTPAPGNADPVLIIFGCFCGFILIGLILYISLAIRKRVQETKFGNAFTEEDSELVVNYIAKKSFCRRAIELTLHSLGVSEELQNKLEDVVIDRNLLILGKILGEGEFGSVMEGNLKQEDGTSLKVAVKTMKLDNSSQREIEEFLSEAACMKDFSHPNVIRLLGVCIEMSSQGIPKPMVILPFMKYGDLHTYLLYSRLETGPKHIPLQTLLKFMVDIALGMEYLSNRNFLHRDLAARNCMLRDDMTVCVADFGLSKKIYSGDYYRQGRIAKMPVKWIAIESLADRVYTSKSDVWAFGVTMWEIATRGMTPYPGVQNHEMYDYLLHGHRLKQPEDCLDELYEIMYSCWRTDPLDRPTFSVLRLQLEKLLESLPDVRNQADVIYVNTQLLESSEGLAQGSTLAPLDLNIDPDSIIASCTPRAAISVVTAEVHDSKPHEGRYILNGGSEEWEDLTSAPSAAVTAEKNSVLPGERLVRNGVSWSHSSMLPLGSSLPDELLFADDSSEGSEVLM
# Chain of Tyrosine-protein kinase HCK (Homo sapiens) (P08631 2-526 limits assumed): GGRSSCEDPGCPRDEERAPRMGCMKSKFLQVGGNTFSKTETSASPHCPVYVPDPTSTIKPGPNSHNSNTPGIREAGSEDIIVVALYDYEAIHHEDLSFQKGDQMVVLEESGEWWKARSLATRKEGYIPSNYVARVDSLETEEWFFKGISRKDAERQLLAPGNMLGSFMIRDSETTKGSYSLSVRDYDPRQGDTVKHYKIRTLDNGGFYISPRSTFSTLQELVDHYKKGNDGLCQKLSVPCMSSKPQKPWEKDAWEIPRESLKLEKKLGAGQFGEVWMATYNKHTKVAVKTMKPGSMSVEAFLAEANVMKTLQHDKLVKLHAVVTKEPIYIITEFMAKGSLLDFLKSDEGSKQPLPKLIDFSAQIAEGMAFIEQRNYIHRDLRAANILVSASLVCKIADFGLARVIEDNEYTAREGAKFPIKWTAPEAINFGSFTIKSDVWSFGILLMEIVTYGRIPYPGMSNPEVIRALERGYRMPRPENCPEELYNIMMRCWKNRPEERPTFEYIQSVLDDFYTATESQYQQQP
# Chain of Tyrosine-protein kinase ITK/TSK (Homo sapiens) (Q08881 whole entry): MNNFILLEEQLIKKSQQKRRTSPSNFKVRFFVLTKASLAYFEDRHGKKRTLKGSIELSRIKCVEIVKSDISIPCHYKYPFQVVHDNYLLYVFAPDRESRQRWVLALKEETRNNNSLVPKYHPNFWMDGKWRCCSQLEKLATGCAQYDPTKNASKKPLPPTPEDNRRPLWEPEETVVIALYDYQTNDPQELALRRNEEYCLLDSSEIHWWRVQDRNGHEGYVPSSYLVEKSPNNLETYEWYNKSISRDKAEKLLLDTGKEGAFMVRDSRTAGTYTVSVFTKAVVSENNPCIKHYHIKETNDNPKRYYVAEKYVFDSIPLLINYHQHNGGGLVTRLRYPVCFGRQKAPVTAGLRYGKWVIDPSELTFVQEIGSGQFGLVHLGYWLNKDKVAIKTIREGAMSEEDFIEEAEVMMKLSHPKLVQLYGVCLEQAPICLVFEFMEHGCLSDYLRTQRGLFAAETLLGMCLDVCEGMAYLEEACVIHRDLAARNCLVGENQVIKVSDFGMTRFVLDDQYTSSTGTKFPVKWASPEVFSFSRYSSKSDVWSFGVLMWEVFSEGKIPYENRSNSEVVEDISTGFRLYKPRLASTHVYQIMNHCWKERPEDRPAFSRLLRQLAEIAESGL
# Chain of Platelet-derived growth factor receptor alpha (Homo sapiens), P16234 [T674I] (P16234 whole entry T674I): as the sequence (P16234 whole entry) above, with T674I counted along it
smiles,measurement,setting,value
CNC(=O)Oc1cc(C)c(/C=C/c2cncc(C(=O)NC)c2)c(C)c1,inhibition,[1],3.53%
same,inhibition,[2],-6.68%
same,inhibition,[3],2.38%
same,inhibition,[4],3.06%
same,inhibition,[5],4.08%
same,inhibition,[6],28.3%
same,inhibition,[7],4.17%
same,inhibition,[8],32.4%
same,inhibition,[9],14.3%
same,inhibition,[10],51.1%
same,inhibition,[11],6.27%
same,inhibition,[12],6.14%
same,inhibition,[13],3.13%
same,inhibition,[14],3.08%
same,inhibition,[15],3.12%
same,inhibition,[16],2.02%
same,inhibition,[17],0.99%
same,inhibition,[18],1.69%
same,inhibition,[19],3.98%
same,inhibition,[20],-1.5%
same,inhibition,[21],1.67%
same,inhibition,[22],1.34%
same,inhibition,[23],0.21%
same,inhibition,[24],-1.11%
same,inhibition,[25],-0.28%
same,inhibition,[26],4.06%
same,inhibition,[27],12.7%
same,inhibition,[28],63.5%
same,inhibition,[29],4.33%
same,inhibition,[30],-0.14%
same,inhibition,[31],1.64%
same,inhibition,[32],-1.04%
same,inhibition,[33],2.06%
same,inhibition,[34],14.4%
same,inhibition,[35],6.81%
same,inhibition,[36],41%
same,inhibition,[37],3.84%
same,inhibition,[38],5.56%
same,inhibition,[39],13.7%
same,inhibition,[40],57.1%
same,inhibition,[41],9.47%
same,inhibition,[42],52.3%
same,inhibition,[43],1.05%
same,inhibition,[44],0.84%
same,inhibition,[45],-2.86%
same,inhibition,[46],-0.63%
same,inhibition,[47],1.43%
same,inhibition,[48],4.49%
same,inhibition,[49],12.5%
same,inhibition,[50],42.2%
same,inhibition,[51],2.6%
same,inhibition,[52],13.1%
same,inhibition,[53],3.98%
same,inhibition,[54],4.15%
same,inhibition,[55],13.5%
same,inhibition,[56],52.3%
